We go through five molecules from PubChem BioAssay.

The nature of assay [1]: small molecules captured by biotinylated probe aFSTL3 – biochemical, small-molecule microarray, fluorescence 635/667, stem cell growth factor project, primary screen (AID 1064).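 Note: measures binding of the biotinylated anti-FSTL3 antibody to printed compounds.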 Particulars: higher = more signal.
A short description of assay [2]: binders from COS7 lysate, DM2A8 probe, primary screen, torsin A project, cell lysate, small-molecule microarray, fluorescence 635/667 (AID 1065). As to conditions: higher = more signal, COS7 lysate expressing mutant human TOR1A.
Assay [3] is described as follows: small molecules captured by biotinylated probe aFGF2 – biochemical, small-molecule microarray, fluorescence 635/667, stem cell growth factor project, primary screen (AID 1067).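 Note: measures binding of biotinylated aFGF2 protein to printed compounds on slides; z-score merges feature fluorescence and signal-to-noise across triplicate slides.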 Particulars: higher = more signal.
A short description of assay [4]: small molecules captured by biotinylated probe aFGF10 – biochemical, small-molecule microarray, fluorescence 635/667, stem cell growth factor project, primary screen (AID 1071).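 Note: score merges 667 nm spot intensity and signal to noise from triplicate slides.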 As to conditions: higher = more signal.
In assay [5] the target is Neurogenic locus notch homolog protein 2 (Homo sapiens) (UniProt Q04721). The assay is described as follows: small molecules binding Notch2 protein – biochemical, small-molecule microarray, 635 nm fluorescence, stem cell growth factors, primary screen (AID 1073). As to conditions: higher = more signal.
Neurogenic locus notch homolog protein 2 (Homo sapiens), sequence (Q04721 whole entry, looked up, canonical isoform): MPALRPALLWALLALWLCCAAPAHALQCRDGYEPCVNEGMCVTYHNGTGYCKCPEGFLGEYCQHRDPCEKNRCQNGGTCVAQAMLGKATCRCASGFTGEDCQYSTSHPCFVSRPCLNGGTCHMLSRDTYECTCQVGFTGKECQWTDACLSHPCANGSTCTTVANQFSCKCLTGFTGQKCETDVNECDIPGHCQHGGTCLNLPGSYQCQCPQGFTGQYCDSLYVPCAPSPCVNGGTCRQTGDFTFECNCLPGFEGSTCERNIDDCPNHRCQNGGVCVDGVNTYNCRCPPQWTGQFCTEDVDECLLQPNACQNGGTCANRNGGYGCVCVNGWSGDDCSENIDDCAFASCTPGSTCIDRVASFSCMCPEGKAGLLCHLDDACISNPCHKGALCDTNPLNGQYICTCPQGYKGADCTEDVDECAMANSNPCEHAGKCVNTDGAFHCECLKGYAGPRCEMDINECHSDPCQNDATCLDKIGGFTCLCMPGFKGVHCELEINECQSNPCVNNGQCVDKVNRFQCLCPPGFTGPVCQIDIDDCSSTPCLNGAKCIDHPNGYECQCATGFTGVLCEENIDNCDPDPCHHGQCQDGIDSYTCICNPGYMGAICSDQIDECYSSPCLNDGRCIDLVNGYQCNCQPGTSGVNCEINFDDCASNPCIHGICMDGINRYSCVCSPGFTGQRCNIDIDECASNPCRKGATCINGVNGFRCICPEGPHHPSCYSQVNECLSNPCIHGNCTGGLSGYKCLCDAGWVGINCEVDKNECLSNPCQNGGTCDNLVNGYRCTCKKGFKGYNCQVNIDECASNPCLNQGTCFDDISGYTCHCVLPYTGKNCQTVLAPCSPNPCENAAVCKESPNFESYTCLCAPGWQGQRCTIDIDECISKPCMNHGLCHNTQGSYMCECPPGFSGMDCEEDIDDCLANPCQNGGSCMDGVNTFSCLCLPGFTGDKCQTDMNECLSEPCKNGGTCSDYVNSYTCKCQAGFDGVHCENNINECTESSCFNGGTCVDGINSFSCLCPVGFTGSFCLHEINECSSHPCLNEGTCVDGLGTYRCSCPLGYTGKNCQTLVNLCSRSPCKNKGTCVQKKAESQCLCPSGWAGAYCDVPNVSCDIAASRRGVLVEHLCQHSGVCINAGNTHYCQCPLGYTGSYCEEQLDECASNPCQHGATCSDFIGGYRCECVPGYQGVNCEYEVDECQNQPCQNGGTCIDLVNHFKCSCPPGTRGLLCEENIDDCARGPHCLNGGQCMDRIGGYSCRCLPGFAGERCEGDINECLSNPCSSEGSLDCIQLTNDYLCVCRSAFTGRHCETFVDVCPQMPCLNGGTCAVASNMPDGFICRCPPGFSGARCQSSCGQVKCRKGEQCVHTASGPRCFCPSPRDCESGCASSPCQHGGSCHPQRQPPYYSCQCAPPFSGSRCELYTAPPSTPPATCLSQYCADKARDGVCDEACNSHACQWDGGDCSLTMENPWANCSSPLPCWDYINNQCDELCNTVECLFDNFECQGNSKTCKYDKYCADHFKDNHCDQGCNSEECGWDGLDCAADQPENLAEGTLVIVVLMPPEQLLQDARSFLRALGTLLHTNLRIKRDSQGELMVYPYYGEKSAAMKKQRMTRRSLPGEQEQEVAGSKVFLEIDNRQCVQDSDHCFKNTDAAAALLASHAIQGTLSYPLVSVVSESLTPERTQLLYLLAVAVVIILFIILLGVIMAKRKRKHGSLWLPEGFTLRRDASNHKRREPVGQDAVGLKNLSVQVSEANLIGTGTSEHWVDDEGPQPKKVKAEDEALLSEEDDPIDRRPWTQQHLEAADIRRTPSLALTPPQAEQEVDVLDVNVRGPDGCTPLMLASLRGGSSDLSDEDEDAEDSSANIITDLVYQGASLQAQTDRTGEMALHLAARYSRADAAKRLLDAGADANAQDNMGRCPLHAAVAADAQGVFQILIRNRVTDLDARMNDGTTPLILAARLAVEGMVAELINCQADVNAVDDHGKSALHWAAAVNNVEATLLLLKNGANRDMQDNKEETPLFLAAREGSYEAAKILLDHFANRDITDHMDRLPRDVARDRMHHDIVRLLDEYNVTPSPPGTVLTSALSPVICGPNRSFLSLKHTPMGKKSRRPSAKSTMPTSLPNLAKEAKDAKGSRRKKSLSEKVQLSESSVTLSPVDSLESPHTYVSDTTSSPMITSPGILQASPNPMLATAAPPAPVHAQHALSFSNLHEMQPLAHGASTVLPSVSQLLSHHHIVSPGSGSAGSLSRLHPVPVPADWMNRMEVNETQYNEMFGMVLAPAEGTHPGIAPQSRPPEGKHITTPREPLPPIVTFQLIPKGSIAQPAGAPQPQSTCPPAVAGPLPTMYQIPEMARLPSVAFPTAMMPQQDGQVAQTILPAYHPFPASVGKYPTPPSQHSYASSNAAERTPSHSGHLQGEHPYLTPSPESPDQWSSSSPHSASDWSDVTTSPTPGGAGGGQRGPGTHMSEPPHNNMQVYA
Assay [6] concerns the target Pro-neuregulin-1, membrane-bound isoform (Homo sapiens) (UniProt Q02297). The assay can be described thus: small molecules binding neuregulin-1 protein – biochemical, small-molecule microarray, fluorescence 635/667, psychiatric disease protein project, primary screen (AID 1075).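 Note: score combines 667 nm spot fluorescence with signal to noise.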 Particulars: NRG1 binding, 635 nm fluorescence, higher = more signal.
The subject of assay [7] is Neuregulin-1 EGF-like domain. The assay is described as follows: small molecules binding NRG1 EGF domain – biochemical, small-molecule microarray, 635 nm fluorescence, primary screen (AID 1081).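 Note: binding of the protein to compounds printed on small-molecule microarray slides.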 Particulars: higher = more signal.
Assay [8] can be described thus: FRG1 expression reporter modulators in myotubes – cell-based, C2C12 myotubes, firefly/Renilla luciferase, luminescence, FRG1 inhibition for FSHD, primary screen (AID 1084). Particulars: FRG1 promoter luciferase, higher = more signal, called active from +8 up or from −8 down.
Assay [9] can be described thus: small molecules captured by biotinylated probe aFST – biochemical, small-molecule microarray, fluorescence 635/667, stem cell growth factor project, primary screen (AID 1086).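 Note: score merges 667 nm fluorescence with signal-to-noise of each printed compound spot.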 As to conditions: higher = more signal.
The nature of assay [10]: binders of probe aHhip on microarray, primary screen, stem cell growth factor project, biochemical, small-molecule microarray, fluorescence 635/667 (AID 1087).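 Note: score merges spot fluorescence at 667nm with spot signal to noise ratio.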 As to conditions: higher = more signal.
The subject of assay [11] is PRMT1 (protein arginine N-methyltransferase 1). The assay can be described thus: small molecules binding arginine methyltransferase PRMT1 – biochemical, small-molecule microarray, 635 nm fluorescence, primary screen (AID 1088).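 Note: binding of Prmt1 protein to compounds spotted on small-molecule microarray slides.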 As to conditions: higher = more signal.
Assay [12] in a line: growth effects on S. cerevisiae YJM789 – YJM789 clinical isolate, OD600, 24 h, basal, primary screen (AID 1089).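 Note: growth of clinical yeast isolate S. cerevisiae YJM 789 seeded 1000 cells per well; test concentration not given here.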 Particulars: higher = more signal, called active from +8 up or from −8 down.
A short description of assay [13]: S. pombe growth modifiers, basal conditions – strain 972, OD600, 24 h, no modulator, primary screen (AID 1090).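 Note: basal condition with compound alone and no growth modifier present; test concentration not given here.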 As to conditions: S. pombe 972 growth, higher = more signal, called active from +8 up or from −8 down.
Assay [14] in a line: budding yeast growth modifiers under rapamycin – strain BY4716, OD600, 96 h, primary screen (AID 1091). Note: test concentration not given here. Particulars: S. cerevisiae BY4716 + rapamycin, higher = more signal, called active from +8 up or from −8 down.
Assay [15] deals with Torsin-1A-interacting protein 2 (Homo sapiens) (UniProt Q8NFQ8). The assay is described as follows: small molecules binding lysate-expressed LULL1 – cell lysate, human LULL1 lysate, 635/667 nm fluorescence, primary screen (AID 1092).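 Note: probe is lysate of COS7 cells overexpressing human LULL1; score merges per-feature 667 nm fluorescence with signal-to-noise.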 Particulars: small-molecule microarray, hLULL1 lysate binding, 635 nm fluorescence; higher = more signal.
Torsin-1A-interacting protein 2 (Homo sapiens), sequence (Q8NFQ8 whole entry, looked up): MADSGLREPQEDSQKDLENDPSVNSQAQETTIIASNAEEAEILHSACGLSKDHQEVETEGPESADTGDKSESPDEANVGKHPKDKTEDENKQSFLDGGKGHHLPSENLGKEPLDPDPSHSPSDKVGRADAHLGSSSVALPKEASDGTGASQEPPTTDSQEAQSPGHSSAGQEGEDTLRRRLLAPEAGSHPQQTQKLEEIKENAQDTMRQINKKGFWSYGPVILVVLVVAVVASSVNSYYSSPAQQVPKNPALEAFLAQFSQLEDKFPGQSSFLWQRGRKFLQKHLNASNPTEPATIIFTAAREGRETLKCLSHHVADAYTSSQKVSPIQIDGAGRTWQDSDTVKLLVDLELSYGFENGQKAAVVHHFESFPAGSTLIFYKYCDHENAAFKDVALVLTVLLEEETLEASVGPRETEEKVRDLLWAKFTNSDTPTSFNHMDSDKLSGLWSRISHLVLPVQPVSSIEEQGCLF
Assay [16] can be described thus: optical density change of DRC41 E. coli – strain DRC41, OD650, 24 h, E. coli filamentation project, primary screen (AID 1093).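 Note: MC1000 strain lacking acrAB efflux and sulA so SOS filamentation is blocked; test concentration not given here.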 As to conditions: E. coli DRC41 growth, higher = more signal, called active from +8 up or from −8 down.
Assay [17] in a line: probe aLefty2 binding to arrayed compounds – biochemical, biotinylated probe, 635/667 nm fluorescence, primary screen (AID 1094).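 Note: score merges spot fluorescence near 667 nm with spot signal-to-noise ratio.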 Particulars: small-molecule microarray, higher = more signal.
Assay [18] has as its system Noggin (protein binding on small-molecule microarray). The assay can be described thus: small molecules binding Noggin protein – biochemical, 635/667 nm fluorescence, primary screen (AID 1095).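 Note: score merges 667 nm feature fluorescence with signal to noise over triplicate slides.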 Particulars: 635 nm fluorescence, higher = more signal.
For assay [19], the target named is Neurogenic locus notch homolog protein 3 (Homo sapiens) (UniProt Q9UM47). The assay can be described thus: small molecules binding NOTCH3 protein – biochemical, 635/667 nm fluorescence, primary screen (AID 1096). As to conditions: small-molecule microarray, 635 nm fluorescence, higher = more signal.
Assay [20] is described as follows: probe aEGFR binding to arrayed compounds – biochemical, biotinylated probe, 635/667 nm fluorescence, primary screen (AID 1097).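 Note: probe is a biotinylated anti-EGFR antibody binding compounds printed on slides; score combines fluorescence near 667 nm and signal to noise of each spot.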 As to conditions: small-molecule microarray, higher = more signal.

Structures are written as SMILES. Activity calls are given as the source filed them.

Pro-neuregulin-1, membrane-bound isoform (Homo sapiens), sequence (Q02297 whole entry, looked up, the tested form may be a part, canonical isoform): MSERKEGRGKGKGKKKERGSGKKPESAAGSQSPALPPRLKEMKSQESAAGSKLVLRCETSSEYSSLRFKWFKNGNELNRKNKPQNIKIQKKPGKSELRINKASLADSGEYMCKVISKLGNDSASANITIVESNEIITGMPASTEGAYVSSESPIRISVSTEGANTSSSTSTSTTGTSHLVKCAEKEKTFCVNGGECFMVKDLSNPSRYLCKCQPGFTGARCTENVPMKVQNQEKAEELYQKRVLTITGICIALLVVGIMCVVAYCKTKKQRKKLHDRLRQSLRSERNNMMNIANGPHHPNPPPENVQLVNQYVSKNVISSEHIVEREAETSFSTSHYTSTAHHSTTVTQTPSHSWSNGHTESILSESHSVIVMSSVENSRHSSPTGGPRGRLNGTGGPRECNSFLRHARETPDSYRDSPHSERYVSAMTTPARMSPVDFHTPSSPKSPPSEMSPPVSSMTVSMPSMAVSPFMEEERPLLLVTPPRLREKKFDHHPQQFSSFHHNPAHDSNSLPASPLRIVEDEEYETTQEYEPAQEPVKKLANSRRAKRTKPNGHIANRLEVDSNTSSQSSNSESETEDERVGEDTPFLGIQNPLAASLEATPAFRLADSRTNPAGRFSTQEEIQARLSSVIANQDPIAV

Consider `COC(=O)CC=C[C@H](C)[C@H](CO)NS(=O)(=O)c1ccc(C)cc1`, for which the composite z-score was -0.634 in assay [1]; 0.0049 in assay [2]; -0.163 in assay [3]; 0.476 in [4]; 0.24 in assay [5]; -0.0696 in [6]. For the same molecule, the composite z-score in assay [7] is 0.629; in [9], 0.12; in assay [10] it was -0.132; in assay [11], 0.562; in assay [15] it was 0.368; in assay [17] it was -0.243. Also, the composite z-score in assay [18] was 0.504; in [19], 0.506; in [20], -0.0953. The z-score in [8] is -0.599 (inactive); in assay [12], -0.0524 (inactive); in [13], -0.256 (inactive); in [14], -0.142 (inactive); in [16], -0.518 (inactive).

Take `COC(=O)[C@@H]1CC[C@H](C)[C@@H](c2ccc(C)cc2)N1C(=O)c1ccc(C=NOC(C)CN2CCCCc3nc(C)c(C)cc32)cc1` (stereo not given in full): the composite z-score in assay [1] was 0.145; in assay [2], -0.859; in [3], -0.0959; in assay [4], 0.233; in [5], -0.199; in assay [6], 0.131. In addition, the composite z-score was 0.312 in assay [7]; 0.165 in assay [9]; 0.226 in [10]; -0.066 in assay [11]; -0.0101 in [15]; -0.0332 in [17]. The values for the composite z-score in [18], in assay [19] and in assay [20] were 0.149, -0.145 and -0.0929, respectively. The z-score in assay [8] was 0.204 (inactive); in assay [12], -0.632 (inactive); in assay [13], -11.8 (active); in [14], 0.325 (inactive); in assay [16], 0.829 (inactive).

`COC(=O)[C@@]1(Cc2ccc(F)cc2)[C@H]2c3cc(C(=O)N(C)C)n(Cc4ccc(OC)c(OC)c4)c3C[C@H]2CN1C(=O)c1ccccc1`: the composite z-score in assay [1] is 0.257; in [2], -0.0565; in [3], 0.184; in assay [4], 0.551; in assay [5], 1.56; in assay [6], 0.641. For the same molecule, the composite z-score in assay [7] was 1.44; in assay [9], 0.169; in assay [10], 0.402; in assay [11], -1.32; in [15] it was 1.54; in assay [17], 0.498. In addition, the figures for the composite z-score in [18], in assay [19] and in [20] were -0.344, -0.309 and 0.365, respectively. Further, the z-score in [8] is 0.619 (inactive); in assay [12], 0.0573 (inactive); in assay [13], -0.636 (inactive); in assay [14], -0.249 (inactive); in assay [16] it was -0.31 (inactive).

For `O=C(CS)NCCCCCNC(=O)[C@H]1C[C@H]2C(=O)N3CCC[C@H]3C(=O)N2[C@H]1c1cccc(OCCO)c1`, the composite z-score in [1] is 0.32; in assay [2], 1.52; in assay [3] it was -0.0718; in assay [4] it was 0.564; in assay [5], -0.0686; in assay [6], 0.665. For the same molecule, the composite z-score in assay [7] was 1.35; in assay [9], 0.442; in assay [10], 0.0274; in assay [11], 1.53; in assay [15], 2.7; in assay [17], 0.0124. Further, the composite z-score was 1.76 in [18], 1.1 in assay [19] and -0.0025 in assay [20]. Further, the z-score was 0.556 (inactive) in assay [8]; 0.436 (inactive) in [12]; -0.723 (inactive) in [13]; -0.173 (inactive) in assay [14]; 0.146 (inactive) in assay [16].

Take `O=C(CS)NCCCCCNC(=O)[C@@H]1C[C@@H]2C(=O)N[C@@H](Cc3ccccc3)C(=O)N2[C@@H]1c1ccc(O)cc1`: the composite z-score in assay [1] is 0.154; in [2], 0.524; in assay [3], -0.0766; in [4], 0.435; in [5] it was -0.138; in assay [6], 0.67. Further, the composite z-score was 1.36 in assay [7]; 0.0658 in assay [9]; -0.0994 in [10]; 1.47 in assay [11]; 3.06 in [15]; -0.0687 in assay [17]. For the same molecule, the composite z-score in [18] was -0.306; in assay [19], 0.373; in assay [20], -0.104. Further, the z-score in assay [8] was 1.2 (inactive); in [12] it was 0.176 (inactive); in [13], -0.321 (inactive); in assay [14], 0.858 (inactive); in [16] it was 1.28 (inactive).
